The values below come from PubChem BioAssay AID743100 (Vanderbilt Specialized Chemistry Center, 2013).

Values without a mark were called inactive. Activity calls are given as the source filed them.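 Rule for the calls: active = calcium response above 60% of the acetylcholine maximum at human M5, as a positive modulator; inactive = the rest.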

The target in the assay is Muscarinic acetylcholine receptor M5 (Homo sapiens) (UniProt P08912). The assay is described as follows: potentiators of ACh response at human M5 – cell-based, single concentration, CHO-K1 hM5, calcium flux (AID 743100). To be noted: CHO-K1 hM5, Fluo-4 calcium flux, ACh EC20, stronger effect = higher value; at 10 µM unless noted. On the technique in general: Calcium assays in cells follow changes in intracellular calcium, usually with a dye or a luminescent sensor.
Chain of Muscarinic acetylcholine receptor M5 (Homo sapiens) (P08912 whole entry, looked up): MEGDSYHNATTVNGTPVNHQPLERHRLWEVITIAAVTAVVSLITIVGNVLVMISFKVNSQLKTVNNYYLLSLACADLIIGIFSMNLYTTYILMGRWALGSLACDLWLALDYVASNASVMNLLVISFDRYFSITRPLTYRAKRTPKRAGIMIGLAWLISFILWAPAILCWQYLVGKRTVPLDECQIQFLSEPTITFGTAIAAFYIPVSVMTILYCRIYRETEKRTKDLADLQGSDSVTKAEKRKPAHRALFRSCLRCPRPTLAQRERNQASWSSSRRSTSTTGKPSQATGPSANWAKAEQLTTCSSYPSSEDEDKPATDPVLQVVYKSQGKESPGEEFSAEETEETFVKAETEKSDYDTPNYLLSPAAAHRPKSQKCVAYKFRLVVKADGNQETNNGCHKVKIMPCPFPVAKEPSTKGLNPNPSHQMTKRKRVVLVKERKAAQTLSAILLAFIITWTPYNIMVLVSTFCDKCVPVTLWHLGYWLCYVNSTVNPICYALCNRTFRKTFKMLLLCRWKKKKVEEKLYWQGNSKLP
Regarding `CCN(Cc1ccccc1)C(=O)C1CCN(S(=O)(=O)c2ccc(OC)cc2)CC1`, the % ACh max response was 78.4% [at 30 µM] (active).
As to `CCN(Cc1ccccc1C(F)(F)F)C(=O)C1(F)CCN(S(=O)(=O)c2ccc(-n3cccn3)cc2)CC1`, the % ACh max response is 51.8%.
Turning to `CCN(Cc1ccccc1)C(=O)C1CCN(S(=O)(=O)c2cccc(OC(F)F)c2)CC1`, the % ACh max response is 70.2% [at 30 µM] (active).
`CCN(Cc1cccc(OC)c1)C(=O)C1CCN(S(=O)(=O)c2ccc3cn[nH]c3c2)CC1`: the % ACh max response is 74.2% (active).
For `CCN(Cc1ccccc1)C(=O)C1CCN(S(=O)(=O)c2ccccc2F)CC1`, the % ACh max response is 38.4% [at 30 µM].
For the molecule `O=C(NCc1ccccc1)C1(Cc2ccccc2)CCN(S(=O)(=O)c2ccc3occc3c2)CC1`, the % ACh max response is 20.1%.
As to `CCNC(=O)C1(Cc2ccccc2)CCN(S(=O)(=O)c2ccc3occc3c2)CC1`, the % ACh max response was 22.2%.
Then `CCN(Cc1ccccc1)C(=O)C1CCN(S(=O)(=O)c2ccc(OC(F)(F)F)cc2)CC1`, with 71.7% [at 30 µM] (active); and `CCN(Cc1cccc(C#N)c1)C(=O)C1CCN(S(=O)(=O)c2ccc3cn[nH]c3c2)CC1`, with 46.2%.
Turning to `CCN(Cc1ccccc1)C(=O)C1CCN(S(=O)(=O)c2cccnc2Cl)CC1`, the % ACh max response is 30% [at 30 µM].
For the molecule `CCN(Cc1ccccc1)C(=O)C1CCN(S(=O)(=O)CC(C)C)CC1`, the % ACh max response is 21.3% [at 30 µM].
On to `CCN(Cc1ccccc1)C(=O)C1CCN(S(=O)(=O)c2ccccc2OC)CC1`, for which the % ACh max response is 28.1% [at 30 µM].
Then `CCN(Cc1cccc(F)c1F)C(=O)C1CCN(S(=O)(=O)c2ccc3cn[nH]c3c2)CC1`, with 63.7% (active).
Consider `CCN(Cc1ccccc1C(F)(F)F)C(=O)C1CCN(S(=O)(=O)c2ccc3cn[nH]c3c2)CC1`, for which the % ACh max response is 84.2% (active).
As for `CCN(Cc1ccccc1)C(=O)C1CCN(S(=O)(=O)c2cccc3c2OCCO3)CC1`, the % ACh max response is 48% [at 30 µM].
Then `CC(=O)N(Cc1ccccc1)CC1CCN(S(=O)(=O)c2ccc3occc3c2)CC1`, with 8.25%; and `CCN(Cc1ccccc1)C(=O)C1CCN(S(=O)(=O)c2ccc(C)s2)CC1`, with 68.8% [at 30 µM] (active); and `CCN(Cc1ccccc1)C(=O)C1CCN(S(=O)(=O)c2ccc3cnn(C)c3c2)CC1`, with 62.3% (active).
For the molecule `CC1c2ccccc2CCN1C(=O)C1CCN(S(=O)(=O)c2ccc3cn[nH]c3c2)CC1` (stereo not drawn), the % ACh max response was 36.3%.
Regarding `CCN(Cc1ccccc1)C(=O)C1CCN(S(=O)(=O)c2cnc[nH]2)CC1`, the % ACh max response is 33.7% [at 30 µM].
Consider `CCN(Cc1ccccc1)C(=O)C1CCN(S(=O)(=O)c2c(C)noc2C)CC1`, for which the % ACh max response was 25.9% [at 30 µM].
With `COc1ccc(S(=O)(=O)N2CCC(C(=O)N3CCCC3c3ccccc3)CC2)cc1` (stereo not drawn) the figure was 25.6% [at 30 µM]; with `CCN(Cc1ccccc1)C(=O)C1CCN(S(=O)(=O)c2ccncc2)CC1`, 24.6% (active).
With `CCN(Cc1ccccc1OC)C(=O)C1CCN(S(=O)(=O)c2ccc3cn[nH]c3c2)CC1`, the % ACh max response was 84.5% (active).
Then `CCN(Cc1ccccc1)C(=O)C1CCN(S(=O)(=O)Cc2ccc(Cl)cc2)CC1`, with 16% [at 30 µM].
As to `CCN(Cc1ccccc1)C(=O)C1CCN(S(=O)(=O)c2ccc3c(c2)OCCO3)CC1`, the % ACh max response is 72.2% [at 30 µM] (active).
With `CCN(Cc1ccccc1)C(=O)C1CCN(S(=O)(=O)c2ccc(Br)cc2)CC1` the figure was 62.1% [at 30 µM] (active); with `CCN(Cc1ccccc1)C(=O)C1CCN(S(=O)(=O)c2ccc3c(c2)OCO3)CC1`, 62.9% (active); with `CC(=O)N(Cc1ccccc1)CC1CCN(S(=O)(=O)c2ccc3c(c2)OCCO3)CC1`, 7.56%.
`CCN(Cc1ccccc1)C(=O)C1CCNCC1`: the % ACh max response is 14.9% [at 30 µM].
With `CCN(CC1CCN(S(=O)(=O)c2cccc(OC)c2)CC1)C(=O)c1ccccc1` the figure was 15.2%.
As to `CCN(Cc1ccccc1)C(=O)C1CCN(S(=O)(=O)c2ccc3nsnc3c2)CC1`, the % ACh max response is 77.9% [at 30 µM] (active).
With `CCN(Cc1ccccc1)C(=O)C1CCN(S(=O)(=O)c2ccc(OC(F)F)cc2)CC1` the figure was 66.1% [at 30 µM] (active).
